We go through 40 sequences from paper PMC9838217, “Structure of SALL4 zinc finger domain reveals link between AT-rich DNA binding and Okihiro syndrome”.

Changes are numbered by the printed parent chain.

The target in one assay is T1, SALL4 ZFC4 WT (HT-SELEX) (Mus musculus, UniProt Q8BX22 870-940).
T1 sequence: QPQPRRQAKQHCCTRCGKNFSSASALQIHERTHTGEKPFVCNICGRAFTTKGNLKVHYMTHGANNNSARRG
The assay can be described thus: HT-SELEX; high values mean tight binding. The following applies: protein: recombinant; vector His6-GST; dsDNA, one strand shown. The essentials: (§1)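 DNA from a random library (1.5 µg in the first cycle, 200 ng afterwards) was incubated with purified recombinant mouse SALL4 zinc finger cluster 4, residues 870–940 (1 µg), for 10 min at room temperature in 100 µl buffer: 10 mM Tris–HCl pH 7.5, 50 mM NaCl, poly(dI-dC), DTT. Bound complexes were pulled down on Ni2+ beads, washed and PCR-amplified, and the selection was repeated for up to 6 cycles in triplicate. MiSeq reads were scanned for 6-mers, and binding signal is each canonical k-mer's read fraction as fold change over the initial random library.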
Consider CGTCAC, for which the binding signal came to 0.375 ± 0.0256 fold-change vs cycle 0.

As for ATCTTA, the binding signal stood at 2.21 ± 0.106 fold-change vs cycle 0.

Turning to TACCCA, the binding signal was 0.781 ± 0.0395 fold-change vs cycle 0.

As for ACATTC, the binding signal was determined as 1.29 ± 0.0367 fold-change vs cycle 0.

For the sequence GAAATA, the binding signal was determined as 2.68 ± 0.193 fold-change vs cycle 0.

As for ACAGCA, the binding signal came to 0.623 ± 0.0211 fold-change vs cycle 0.

For the sequence CCAGAG, the binding signal was determined as 0.463 ± 0.0303 fold-change vs cycle 0.

For GGTAGA, the binding signal was found to be 0.746 ± 0.0282 fold-change vs cycle 0.

Regarding GGTCAC, the binding signal is 0.432 ± 0.0454 fold-change vs cycle 0.

With GCCTGA, the binding signal was 0.303 ± 0.0278 fold-change vs cycle 0.

With AAGGAG, the binding signal worked out at 1 ± 0.0181 fold-change vs cycle 0.

Take CAAGTG: the binding signal is 0.7915 ± 0.00346 fold-change vs cycle 0.

Turning to GTTAAA, the binding signal came out at 1.66 ± 0.0709 fold-change vs cycle 0.

On to GTCCCA, for which the binding signal was found to be 0.392 ± 0.0166 fold-change vs cycle 0.

ACTTTC: the binding signal came out at 1.28 ± 0.0405 fold-change vs cycle 0.

Turning to TGTCAA, the binding signal was 1.12 ± 0.0378 fold-change vs cycle 0.

Consider GACAAA, for which the binding signal was found to be 0.966 ± 0.023 fold-change vs cycle 0.

On to TGGTAA, for which the binding signal amounted to 1.41 ± 0.0525 fold-change vs cycle 0.

For the sequence GGATTA, the binding signal was 1.49 ± 0.0733 fold-change vs cycle 0.

Consider GACAGA, for which the binding signal turned out to be 0.725 ± 0.0509 fold-change vs cycle 0.

Turning to ATCTGC, the binding signal was 0.624 ± 0.0226 fold-change vs cycle 0.

Regarding ACTTTA, the binding signal amounted to 1.93 ± 0.117 fold-change vs cycle 0.

With CGTGTA, the binding signal was 0.651 ± 0.0387 fold-change vs cycle 0.

As for ACATAA, the binding signal was 2.21 ± 0.177 fold-change vs cycle 0.

In the case of GCTACA, the binding signal worked out at 0.6 ± 0.0288 fold-change vs cycle 0.

Consider AAAAAC, for which the binding signal was 1.45 ± 0.0971 fold-change vs cycle 0.

As for CACTCC, the binding signal is 0.513 ± 0.0257 fold-change vs cycle 0.

In the case of AACCCC, the binding signal is 0.459 ± 0.0283 fold-change vs cycle 0.

As for GGTAAA, the binding signal was 1.19 ± 0.0123 fold-change vs cycle 0.

Take ACACTG: the binding signal was 0.743 ± 0.0572 fold-change vs cycle 0.

As to ATTTCA, the binding signal is 2.56 ± 0.117 fold-change vs cycle 0.

Take GACTGA: the binding signal was determined as 0.805 ± 0.0317 fold-change vs cycle 0.

Turning to AAAGTG, the binding signal stood at 1.1 ± 0.0306 fold-change vs cycle 0.

For the sequence AGTACG, the binding signal amounted to 0.724 ± 0.0595 fold-change vs cycle 0.

As to ATACAC, the binding signal was 1.31 ± 0.0559 fold-change vs cycle 0.

For GAGGTA, the binding signal was 0.857 ± 0.032 fold-change vs cycle 0.

With TCGGAA, the binding signal came out at 0.681 ± 0.041 fold-change vs cycle 0.

As for AGGGTA, the binding signal was 0.87 ± 0.0133 fold-change vs cycle 0.

For CGTACG, the binding signal was 0.303 ± 0.0125 fold-change vs cycle 0.

With AATCGG, the binding signal came to 0.593 ± 0.0172 fold-change vs cycle 0.

The target in another assay is T2, SALL4 ZFC4 R900W (HT-SELEX) (Mus musculus, UniProt Q8BX22 870-940, R900W).
T2 sequence: T1 sequence with R31W
Nature of the assay: HT-SELEX; high values mean tight binding. Particulars: protein: recombinant; vector His6-GST; dsDNA, one strand shown. In a few lines:
as §1
Turning to CGTCAC, the binding signal worked out at 0.436 ± 0.013 fold-change vs cycle 0.

ATCTTA: the binding signal amounted to 2.19 ± 0.133 fold-change vs cycle 0.

For TACCCA, the binding signal was 0.882 ± 0.0184 fold-change vs cycle 0.

Consider ACATTC, for which the binding signal was 1.44 ± 0.0794 fold-change vs cycle 0.

Regarding GAAATA, the binding signal turned out to be 1.89 ± 0.115 fold-change vs cycle 0.

Take ACAGCA: the binding signal amounted to 0.694 ± 0.0191 fold-change vs cycle 0.

With CCAGAG, the binding signal was found to be 0.544 ± 0.0428 fold-change vs cycle 0.

As for GGTAGA, the binding signal stood at 0.849 ± 0.0219 fold-change vs cycle 0.

Turning to GGTCAC, the binding signal was found to be 0.512 ± 0.0261 fold-change vs cycle 0.

Take GCCTGA: the binding signal is 0.386 ± 0.0159 fold-change vs cycle 0.

Consider AAGGAG, for which the binding signal was 1.14 ± 0.0427 fold-change vs cycle 0.

In the case of CAAGTG, the binding signal was found to be 0.902 ± 0.026 fold-change vs cycle 0.

Turning to GTTAAA, the binding signal stood at 1.8 ± 0.123 fold-change vs cycle 0.

Take GTCCCA: the binding signal stood at 0.464 ± 0.0186 fold-change vs cycle 0.

As for ACTTTC, the binding signal was 1.42 ± 0.0806 fold-change vs cycle 0.

For TGTCAA, the binding signal amounted to 1.266 ± 0.01 fold-change vs cycle 0.

Consider GACAAA, for which the binding signal was determined as 1.08 ± 0.0338 fold-change vs cycle 0.

Regarding TGGTAA, the binding signal is 1.47 ± 0.055 fold-change vs cycle 0.

As to GGATTA, the binding signal stood at 1.47 ± 0.0516 fold-change vs cycle 0.

As for GACAGA, the binding signal was found to be 0.826 ± 0.0442 fold-change vs cycle 0.

Turning to ATCTGC, the binding signal is 0.711 ± 0.0187 fold-change vs cycle 0.

As for ACTTTA, the binding signal came out at 1.99 ± 0.146 fold-change vs cycle 0.

With CGTGTA, the binding signal stood at 0.756 ± 0.0247 fold-change vs cycle 0.

Take ACATAA: the binding signal was 1.96 ± 0.0742 fold-change vs cycle 0.

On to GCTACA, for which the binding signal was found to be 0.67 ± 0.0106 fold-change vs cycle 0.

For the sequence AAAAAC, the binding signal stood at 1.49 ± 0.0832 fold-change vs cycle 0.

Regarding CACTCC, the binding signal stood at 0.603 ± 0.0288 fold-change vs cycle 0.

As for AACCCC, the binding signal worked out at 0.547 ± 0.00959 fold-change vs cycle 0.

GGTAAA: the binding signal came out at 1.3 ± 0.0352 fold-change vs cycle 0.

Turning to ACACTG, the binding signal came out at 0.877 ± 0.0574 fold-change vs cycle 0.

On to ATTTCA, for which the binding signal came to 1.87 ± 0.0758 fold-change vs cycle 0.

Turning to GACTGA, the binding signal worked out at 0.959 ± 0.0214 fold-change vs cycle 0.

On to AAAGTG, for which the binding signal was found to be 1.23 ± 0.0192 fold-change vs cycle 0.

Take AGTACG: the binding signal was determined as 0.83 ± 0.0465 fold-change vs cycle 0.

For the sequence ATACAC, the binding signal came to 1.36 ± 0.0547 fold-change vs cycle 0.

GAGGTA: the binding signal was 0.988 ± 0.0197 fold-change vs cycle 0.

In the case of TCGGAA, the binding signal came to 0.761 ± 0.0268 fold-change vs cycle 0.

As for AGGGTA, the binding signal was determined as 1 ± 0.0465 fold-change vs cycle 0.

As to CGTACG, the binding signal is 0.389 ± 0.029 fold-change vs cycle 0.

As to AATCGG, the binding signal turned out to be 0.657 ± 0.021 fold-change vs cycle 0.

For the next assay, the target named is T3, SALL4 ZFC4 G921D (HT-SELEX) (Mus musculus, UniProt Q8BX22 870-940, G921D).
T3 sequence: T1 sequence with G52D
Nature of the assay: HT-SELEX; high values mean tight binding. The following applies: protein: recombinant; vector His6-GST; dsDNA, one strand shown. In a few lines:
as §1
As to CGTCAC, the binding signal was found to be 0.545 ± 0.0521 fold-change vs cycle 0.

As for ATCTTA, the binding signal turned out to be 1.92 ± 0.224 fold-change vs cycle 0.

Take TACCCA: the binding signal came to 0.886 ± 0.035 fold-change vs cycle 0.

As to ACATTC, the binding signal was determined as 1.37 ± 0.0959 fold-change vs cycle 0.

Regarding GAAATA, the binding signal worked out at 1.72 ± 0.124 fold-change vs cycle 0.

Take ACAGCA: the binding signal amounted to 0.793 ± 0.0143 fold-change vs cycle 0.

For CCAGAG, the binding signal came out at 0.625 ± 0.0553 fold-change vs cycle 0.

Consider GGTAGA, for which the binding signal amounted to 0.892 ± 0.0246 fold-change vs cycle 0.

As to GGTCAC, the binding signal came out at 0.662 ± 0.0597 fold-change vs cycle 0.

Turning to GCCTGA, the binding signal turned out to be 0.497 ± 0.0446 fold-change vs cycle 0.

Turning to AAGGAG, the binding signal was found to be 1.13 ± 0.0474 fold-change vs cycle 0.

As to CAAGTG, the binding signal was 0.944 ± 0.0555 fold-change vs cycle 0.

On to GTTAAA, for which the binding signal was determined as 1.61 ± 0.154 fold-change vs cycle 0.

Regarding GTCCCA, the binding signal worked out at 0.563 ± 0.0717 fold-change vs cycle 0.

On to ACTTTC, for which the binding signal came out at 1.37 ± 0.0709 fold-change vs cycle 0.

For TGTCAA, the binding signal was found to be 1.26 ± 0.0283 fold-change vs cycle 0.

For the sequence GACAAA, the binding signal came out at 1.1 ± 0.0293 fold-change vs cycle 0.

As to TGGTAA, the binding signal was determined as 1.4 ± 0.0814 fold-change vs cycle 0.

For GGATTA, the binding signal amounted to 1.38 ± 0.0744 fold-change vs cycle 0.

In the case of GACAGA, the binding signal was 0.903 ± 0.00925 fold-change vs cycle 0.

On to ATCTGC, for which the binding signal came out at 0.798 ± 0.0337 fold-change vs cycle 0.

As for ACTTTA, the binding signal is 1.75 ± 0.227 fold-change vs cycle 0.

For CGTGTA, the binding signal amounted to 0.812 ± 0.0246 fold-change vs cycle 0.

On to ACATAA, for which the binding signal was found to be 1.75 ± 0.158 fold-change vs cycle 0.

Regarding GCTACA, the binding signal amounted to 0.752 ± 0.0182 fold-change vs cycle 0.

Regarding AAAAAC, the binding signal is 1.42 ± 0.0693 fold-change vs cycle 0.

On to CACTCC, for which the binding signal came out at 0.684 ± 0.0287 fold-change vs cycle 0.

AACCCC: the binding signal was determined as 0.617 ± 0.0497 fold-change vs cycle 0.

Regarding GGTAAA, the binding signal came to 1.23 ± 0.0522 fold-change vs cycle 0.

On to ACACTG, for which the binding signal was determined as 0.908 ± 0.0148 fold-change vs cycle 0.

Regarding ATTTCA, the binding signal came out at 1.7 ± 0.117 fold-change vs cycle 0.

Regarding GACTGA, the binding signal was 0.953 ± 0.0219 fold-change vs cycle 0.

For the sequence AAAGTG, the binding signal amounted to 1.22 ± 0.0345 fold-change vs cycle 0.

As for AGTACG, the binding signal turned out to be 0.871 ± 0.0406 fold-change vs cycle 0.

Take ATACAC: the binding signal was determined as 1.35 ± 0.0583 fold-change vs cycle 0.

Consider GAGGTA, for which the binding signal was determined as 0.996 ± 0.0208 fold-change vs cycle 0.

Turning to TCGGAA, the binding signal came to 0.862 ± 0.0635 fold-change vs cycle 0.

Turning to AGGGTA, the binding signal was 0.989 ± 0.0135 fold-change vs cycle 0.

Turning to CGTACG, the binding signal was 0.481 ± 0.0656 fold-change vs cycle 0.

Take AATCGG: the binding signal was 0.763 ± 0.0166 fold-change vs cycle 0.
